# Results as given in the supplement of paper PMC12494721.
# Structures can show the parent of a compound that is named as a salt.
# Legend:
# Settings in all cases: incubation time: 27 h, anaerobic, 37 °C;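 for the amine columns active = adjusted P below 0.05 in both replicates with a change the same way and a mean fold change under 0.8 or over 1.25; inactive = the rest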
# [1] = test system: Clostridium sporogenes DSM 1664; assay: growth (OD595) fold change vs plate DMSO controls (fold change (ratio)); higher = more growth
# Method in brief: (§1)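 The reported measure is growth: the fold change against the median of DMSO controls on the plate. Absorbance at 595 nm from anaerobic 96-well mGAM cultures grown for 27 h at 37 °C was blank-subtracted, corrected for background with 20 µM compound solutions in water, and converted to OD with a calibration factor of 5. Fold changes above 1.5 appear as NA, and values are the mean of 2 biological replicates.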
# Escherichia coli IAI1 [2] = assay: as above
# Method in brief: as §1
# [3] = test system: Klebsiella aerogenes DSM 30053; assay: as above
# Method in brief: as §1
# [4] = test system: Ruminococcus gnavus DSM 108212; assay: as above
# Method in brief: as §1
# [5] = test system: Klebsiella aerogenes DSM 30053; assay: fold change of Histamine concentration vs plate DMSO controls (fold change (ratio)); higher = more amine produced, active = hit call of the paper (significant change in both replicates, either direction)
# Method in brief: (§2)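 Extracts of whole anaerobic mGAM cultures were analysed for amines by LC–triple-quadrupole MS with dynamic MRM and external calibration curves, with drift corrected within batch. Four gut strains were grown at 37 °C for 27 h in 80 µL wells with compounds at 20 µM final, sweeteners at 50 µM final. Each value expresses fold change over plate DMSO controls. The average of 2 biological replicates is shown.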
# [6] = test system: Clostridium sporogenes DSM 1664; assay: fold change of Tryptamine concentration vs plate DMSO controls (fold change (ratio)); higher = more amine produced, active = hit call of the paper (significant change in both replicates, either direction)
# Method in brief: as §2
# [7] = test system: Ruminococcus gnavus DSM 108212; assay: as above
# Method in brief: as §2
# Escherichia coli IAI1 [8] = assay: fold change of Putrescine concentration vs plate DMSO controls (fold change (ratio)); higher = more amine produced, active = hit call of the paper (significant change in both replicates, either direction)
# Method in brief: as §2
# [9] = test system: Klebsiella aerogenes DSM 30053; assay: as above
# Method in brief: as §2
# Escherichia coli IAI1 [10] = assay: fold change of Cadaverine concentration vs plate DMSO controls (fold change (ratio)); higher = more amine produced, active = hit call of the paper (significant change in both replicates, either direction)
# Method in brief: as §2
# [11] = test system: Klebsiella aerogenes DSM 30053; assay: as above
# Method in brief: as §2
# [12] = test system: Ruminococcus gnavus DSM 108212; assay: fold change of 2-Phenylethylamine concentration vs plate DMSO controls (fold change (ratio)); higher = more amine produced, active = hit call of the paper (significant change in both replicates, either direction)
# Method in brief: as §2
Compound,growth [1],growth (Escherichia coli IAI1 [2]),growth [3],growth [4],fold change of Histamine concentration [5],fold change of Tryptamine concentration [6],fold change of Tryptamine concentration [7],fold change of Putrescine concentration (Escherichia coli IAI1 [8]),fold change of Putrescine concentration [9],fold change of Cadaverine concentration (Escherichia coli IAI1 [10]),fold change of Cadaverine concentration [11],fold change of 2-Phenylethylamine concentration [12]
CC(C)CC(=O)N[C@H](C(=O)N[C@H](C(=O)N[C@@H](CC(C)C)[C@@H](O)CC(=O)N[C@@H](C)C(=O)N[C@@H](CC(C)C)[C@@H](O)CC(=O)O)C(C)C)C(C)C [Pepstatin A] (20 µM),1.1,1,1,1.06,1.02 (inactive),1.06 (inactive),1.05 (inactive),0.953 (inactive),1.01 (inactive),0.961 (inactive),0.999 (inactive),1.06 (inactive)
CC(=O)Nc1ccc(CC(=O)O)cc1 [Actarit] (20 µM),0.864,0.972,1.03,1.11,1.02 (inactive),1.03 (inactive),0.992 (inactive),1.35 (inactive),1 (inactive),0.96 (inactive),1.01 (inactive),0.944 (inactive)
CN1CCCN=C1/C=C/c1cccs1 [Pyrantel tartrate] (20 µM),1.14,1.04,1.1,1.04,0.952 (inactive),1.02 (inactive),1.08 (inactive),1.04 (inactive),1 (inactive),1.03 (inactive),1.02 (inactive),1.01 (inactive)
O=C1Cc2cc(CCN3CCN(c4nsc5ccccc45)CC3)c(Cl)cc2N1 [Ziprasidone  hydrochloride monohydrate] (20 µM),1.09,1.06,1.03,1.23,1.23 (inactive),0.998 (inactive),0.712 (active),1.12 (inactive),1.1 (inactive),1.08 (inactive),1.06 (inactive),0.771 (active)
Cc1ccccc1OCC(O)CO (stereo not drawn) [Mephenesin] (20 µM),0.974,1.12,1.02,0.982,1.01 (inactive),1.02 (inactive),1.04 (inactive),1.13 (inactive),1 (inactive),0.927 (inactive),1 (inactive),1.06 (inactive)
NC(=O)C(c1ccccc1)(c1ccccc1)[C@@H]1CCN(CCc2ccc3c(c2)CCO3)C1 [Darifenacin hydrobromide] (20 µM),1.04,0.975,1.02,0.96,0.873 (inactive),1.19 (inactive),1.1 (inactive),0.943 (inactive),1.05 (inactive),0.961 (inactive),1.15 (inactive),1.25 (inactive)
CC(C)(C(=O)O)c1ccc(C(O)CCCN2CCC(C(O)(c3ccccc3)c3ccccc3)CC2)cc1 (stereo not drawn) [Fexofenadine hydrochloride] (20 µM),1.1,1.02,1.09,1.19,0.876 (inactive),1.04 (inactive),0.978 (inactive),0.971 (inactive),0.999 (inactive),1.02 (inactive),1.01 (inactive),0.993 (inactive)
C[n+]1ccccc1/C=N/O [Pralidoxime chloride] (20 µM),1.19,0.995,1.01,1.05,1.13 (inactive),1.02 (inactive),1.01 (inactive),0.968 (inactive),1.04 (inactive),1.02 (inactive),0.991 (inactive),1.01 (inactive)
NC(=O)c1cn(Cc2c(F)cccc2F)nn1 [Rufinamide] (20 µM),0.904,0.974,1.01,0.922,0.998 (inactive),0.969 (inactive),1.02 (inactive),0.999 (inactive),0.995 (inactive),0.98 (inactive),0.985 (inactive),1.02 (inactive)
CCOc1nc2cccc(C(=O)OCc3oc(=O)oc3C)c2n1Cc1ccc(-c2ccccc2-c2noc(=O)[nH]2)cc1 [Azilsartan medoxomil] (20 µM),1.04,1,0.984,1.1,1.04 (inactive),1.01 (inactive),1.07 (inactive),1.02 (inactive),1.01 (inactive),0.997 (inactive),0.999 (inactive),1.03 (inactive)
CC(=O)OCC(=O)[C@@]12N=C(C)O[C@@H]1C[C@H]1[C@@H]3CCC4=CC(=O)C=C[C@]4(C)[C@H]3[C@@H](O)C[C@@]12C [Deflazacort] (20 µM),0.981,0.976,0.986,0.905,1 (inactive),1.02 (inactive),1.07 (inactive),1.03 (inactive),1 (inactive),0.993 (inactive),0.991 (inactive),1.1 (inactive)
CN1CCN(CCCN2c3ccccc3Sc3ccc(Cl)cc32)CC1 [Prochlorperazine dimaleate] (20 µM),1.06,1.11,1.14,0.858,0.917 (inactive),1.04 (inactive),0.87 (inactive),0.974 (inactive),0.979 (inactive),0.971 (inactive),1.02 (inactive),0.97 (inactive)
CN(C)CCOC(c1ccc(Cl)cc1)c1ccccn1 (stereo not drawn) [Carbinoxamine maleate salt] (20 µM),1.2,1.01,0.985,0.88,1.04 (inactive),0.981 (inactive),1.05 (inactive),0.966 (inactive),1.02 (inactive),0.974 (inactive),1 (inactive),1.1 (inactive)
COc1cc2/c(=N/c3ccc(Br)cc3F)nc[nH]c2cc1OCC1CCN(C)CC1 [Vandetanib] (20 µM),1.15,1.07,1.06,0.995,1.01 (inactive),1.04 (inactive),1.11 (inactive),0.989 (inactive),0.907 (inactive),0.992 (inactive),1.1 (inactive),1.14 (inactive)
Cc1ccc(C(=O)c2cc(O)c(O)c([N+](=O)[O-])c2)cc1 [Tolcapone] (20 µM),1.11,0.961,0.997,1.19,1.01 (inactive),0.908 (inactive),0.983 (inactive),1.33 (inactive),0.998 (inactive),0.981 (inactive),1 (inactive),0.971 (inactive)
COc1ccc(C2C(=O)c3ccccc3C2=O)cc1 [Anisindione] (20 µM),0.917,0.951,0.965,1.04,1.03 (inactive),0.976 (inactive),0.994 (inactive),0.953 (inactive),1 (inactive),0.994 (inactive),0.991 (inactive),0.951 (inactive)
CC(C)Nc1ncccn1 [Isaxonine] (20 µM),1.12,0.989,1.07,1.01,0.936 (inactive),1.05 (inactive),0.919 (inactive),1 (inactive),1.04 (inactive),1.01 (inactive),1.01 (inactive),0.894 (inactive)
CN1C(=O)OC(C)(C)C1=O [Trimethadione] (20 µM),1,1.03,1.01,1.27,0.977 (inactive),0.924 (inactive),0.948 (inactive),1.02 (inactive),0.987 (inactive),0.991 (inactive),0.999 (inactive),0.919 (inactive)
O=C(c1ccc(F)cc1)C1CCN(CCn2c(=O)[nH]c3ccccc3c2=O)CC1 [Ketanserin tartrate hydrate] (20 µM),1.21,0.974,1.02,1.06,1.05 (inactive),1.18 (inactive),1.01 (inactive),1.03 (inactive),1.02 (inactive),0.963 (inactive),1.02 (inactive),1.02 (inactive)
O=C(O)Cc1sc(-c2ccccc2)nc1-c1ccc(Cl)cc1 [Fentiazac] (20 µM),1.09,1.06,1.06,0.808,0.945 (inactive),0.999 (inactive),0.966 (inactive),1.04 (inactive),0.971 (inactive),0.966 (inactive),1.03 (inactive),1.06 (inactive)
Oc1ncnc2[nH]ncc12 [Allopurinol] (20 µM),1.03,0.942,0.974,1.02,1.03 (inactive),1.04 (inactive),1.01 (inactive),1.09 (inactive),1 (inactive),1.01 (inactive),1.01 (inactive),1.02 (inactive)
CCN(CC)CCOCCOC(=O)C1(c2ccccc2)CCCC1 [Carbetapentane citrate] (20 µM),1.08,1,0.996,0.743,0.992 (inactive),1.02 (inactive),0.995 (inactive),0.958 (inactive),0.996 (inactive),0.988 (inactive),0.993 (inactive),0.979 (inactive)
C1N2CN3CN1CN(C2)C3 [Methenamine] (20 µM),0.885,0.986,1.02,1.16,0.978 (inactive),1.05 (inactive),1.04 (inactive),1.01 (inactive),0.982 (inactive),1 (inactive),0.993 (inactive),1.03 (inactive)
O=C(c1cc(O)c(O)c(O)c1)c1ccc(O)c(O)c1O [Exifone] (20 µM),1.09,1,0.934,0.904,1.06 (inactive),1.09 (inactive),1.03 (inactive),1.01 (inactive),0.998 (inactive),0.991 (inactive),1 (inactive),1.07 (inactive)
